Assay results as given in PMC5540273 (PLoS ONE, 2017).

Experiments:
[1] = system: T1, YANK1
T1 construct: gene STK32A

[2] = system: AAK1; settings: concentration: 1 μM, replicates: in singlicate; n = 1
[3] = system: ABL1-nonphosphorylated; settings: concentration: 1 μM, replicates: in singlicate; n = 1
[4] = system: ABL1-phosphorylated; settings: concentration: 1 μM, replicates: in singlicate; n = 1
[5] = system: ABL2; settings: concentration: 1 μM, replicates: in singlicate; n = 1
[6] = system: ACVR1B; settings: concentration: 1 μM, replicates: in singlicate; n = 1
[7] = system: ACVR1; settings: concentration: 1 μM, replicates: in singlicate; n = 1
[8] = system: ACVR2A; settings: concentration: 1 μM, replicates: in singlicate; n = 1
[9] = system: ACVR2B; settings: concentration: 1 μM, replicates: in singlicate; n = 1
[10] = system: ACVRL1; settings: concentration: 1 μM, replicates: in singlicate; n = 1
[11] = system: T2, ADCK3; settings: concentration: 1 μM, replicates: in singlicate; n = 1
T2 construct: gene CABC1

[12] = system: ADCK4; settings: concentration: 1 μM, replicates: in singlicate; n = 1
[13] = system: AKT1; settings: concentration: 1 μM, replicates: in singlicate; n = 1
[14] = system: AKT2; settings: concentration: 1 μM, replicates: in singlicate; n = 1
[15] = system: T3, p38-alpha
T3 construct: gene MAPK14
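For %Inh in this document: KINOMEscan kinase panel screen.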
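For Kd in this document: kd values determined as follow-up on hits from a single-replicate KINOMEscan panel screen.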

| SMILES | Kd [1] [nM] | %Inh [2] [%] | %Inh [3] [%] | %Inh [4] [%] | %Inh [5] [%] | %Inh [6] [%] | %Inh [7] [%] | %Inh [8] [%] | %Inh [9] [%] | %Inh [10] [%] | %Inh [11] [%] | %Inh [12] [%] | %Inh [13] [%] | %Inh [14] [%] | Kd [15] [nM] |
| --- | --- | --- | --- | --- | --- | --- | --- | --- | --- | --- | --- | --- | --- | --- | --- |
| FC(F)(F)c1ccc(-c2cc(-c3c[nH]nc3-c3ccccn3)ccn2)cc1 [GW599550] | > 10000 | 24 | 17 | 21 | 16 | 46 | 16 | 0 | 34 | 0 | 9 | 37 | 0 | 0 | – |
| CC(=O)Nc1n[nH]c2ncc(-c3ccccc3)cc12 [SB-548492] | – | 0 | 49 | 20 | 11 | 2 | 13 | 37 | 10 | 0 | 0 | 0 | 0 | 0 | – |
| N#Cc1ccc(Oc2ccc(Nc3ncnc4cc[nH]c34)cc2Cl)cc1 | – | 14 | 51 | 6 | 12 | 15 | 1 | 27 | 25 | 6 | 13 | 8 | 0 | 0 | – |
| NC(=O)c1sc(-n2cnc3ccccc32)cc1OCc1ccccc1F [GSK1024306] | – | 45 | 0 | 0 | 8 | 0 | 0 | 0 | 2 | 0 | 5 | 7 | 0 | 0 | 280 |
| c1ccc(-c2ccc3c(-c4ccnc(Nc5ccc6c(c5)OCCO6)n4)cnn3n2)cc1 [GW818941] | – | 0 | 0 | 0 | 12 | 0 | 24 | 32 | 11 | 13 | 0 | 9 | 0 | 10 | – |
| Cn1cc(-c2ccc3c(c2)CCN3C(=O)Cc2cccc(C(F)(F)F)c2)c2c(N)ncnc21 [GSK2606414] | – | 0 | 0 | 0 | 11 | 0 | 0 | 0 | 1 | 4 | 6 | 0 | 0 | 18 | – |
| CN1CCC(n2cnc(-c3ccc(F)cc3)c2-c2ccnc(NC3CCNCC3)n2)CC1 [SB-229482] | – | 7 | 44 | 0 | 0 | 0 | 0 | 0 | 0 | 7 | 9 | 5 | 0 | 0 | 220 |
